Rows were chosen to be rich in hits. Some 1.6% of all compounds tested hit in one or more screens of this group.
KCNQ2 pot: KCNQ2 (rat) channel potentiation | B-score at 10 µM | 310,000 tested, 0.54% active | CHO-K1 KCNQ2, FluxOR thallium flux fluorescence; hits give high values | O88943;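 active = fluorescence ratio B-score at least 3 SD of library B-scores, with initial fluorescence B-score within 3 of them, cut at about 5.3 in these data; same plate scores as AID 2156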;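 also: B-score of peak minus minimum over baseline fluorescence ratio after K+ and Tl+ stimulus; positive B-score means potentiation of KCNQ2 with more thallium influx and brighter signal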
Target sequence (O88943 whole entry, looked up): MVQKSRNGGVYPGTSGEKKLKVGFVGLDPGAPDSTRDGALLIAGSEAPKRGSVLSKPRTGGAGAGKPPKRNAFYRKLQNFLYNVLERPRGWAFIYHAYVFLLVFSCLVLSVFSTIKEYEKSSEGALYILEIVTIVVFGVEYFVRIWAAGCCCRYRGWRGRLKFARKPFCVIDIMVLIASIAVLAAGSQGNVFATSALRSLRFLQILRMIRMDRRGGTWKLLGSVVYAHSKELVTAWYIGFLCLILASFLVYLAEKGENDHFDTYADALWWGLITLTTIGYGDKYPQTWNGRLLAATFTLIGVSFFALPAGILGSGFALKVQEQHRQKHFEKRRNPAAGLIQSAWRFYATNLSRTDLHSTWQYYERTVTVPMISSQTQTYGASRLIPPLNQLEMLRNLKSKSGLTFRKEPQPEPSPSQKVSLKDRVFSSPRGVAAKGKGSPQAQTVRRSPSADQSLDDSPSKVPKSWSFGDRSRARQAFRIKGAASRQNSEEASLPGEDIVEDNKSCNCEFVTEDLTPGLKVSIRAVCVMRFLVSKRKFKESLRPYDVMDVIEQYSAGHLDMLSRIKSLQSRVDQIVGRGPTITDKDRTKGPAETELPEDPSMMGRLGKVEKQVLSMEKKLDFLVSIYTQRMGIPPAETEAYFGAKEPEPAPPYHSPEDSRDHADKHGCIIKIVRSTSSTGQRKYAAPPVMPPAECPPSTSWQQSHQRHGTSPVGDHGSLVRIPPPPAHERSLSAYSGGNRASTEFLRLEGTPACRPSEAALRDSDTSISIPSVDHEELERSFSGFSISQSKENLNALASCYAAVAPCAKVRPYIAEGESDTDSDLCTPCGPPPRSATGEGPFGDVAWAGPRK
KCNQ2 block: inhibitors of rat KCNQ2 potassium channel. O88943. CHO-K1 KCNQ2, FluxOR thallium flux, 20 min; hits give low values. B-score at 10 µM. 310,000 tested, 1.1% active. AID 2156;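 active = fluorescence ratio B-score at most minus 3 library SDs, with starting brightness B-score within 2 library SDs, cut at about -5.5 in these data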
The depositor's hits bear a star; i = inactive; · = no result shown.

SMILES	KCNQ2 pot	KCNQ2 block
Cc1ccc(NC(=O)CSc2nc3ccccc3c(=O)n2CCCN2CCCCC2)cc1Cl	-7.86	-7.86*
Cc1cc(C)c(NC(=O)/C(=C/c2ccco2)c2ccccc2)c(C)c1	-5.97	-5.97*
Cc1nn(-c2ccccc2)c(Cl)c1/C=N/NC(=O)c1ccncc1	0.25	i
CCOC(=O)Nc1c(Cl)n(C)c(=O)n(C)c1=O	·	i
Cc1ccc(C)c(NC(=O)COc2cccc3c2CCN(Cc2ccccc2C)C3=O)c1	·	i
Cc1c(Cl)cccc1NC(=O)CSc1ncnc2c1cnn2CCc1ccccc1	·	i
CCCCN1C2CCCC1CC(NC(=O)c1cccc(OC)c1)C2 (stereo not given)	0.07	i
COc1ccccc1OCCNC(=O)Cc1ccc(S(=O)(=O)N2CCOCC2)s1	·	i
CCN(CC)CC(=O)NC12CC3CC(CC(C3)C1)C2	·	i
CC(C)Oc1cccc(-c2cc(C(=O)NC(=S)N(C)c3ccccc3C(=O)O)c3ccccc3n2)c1	·	i
COc1ccc(N2CCOCC2)c(NC(=O)c2cc3ccccc3o2)c1	-7.34	-7.34*
CCOc1ccc(C(=O)NCC(c2ccco2)N2CCc3ccccc3C2)cc1 (stereo not given)	-6.37	-6.37*
O=C(CSc1nnc(-c2cc3ccccc3cc2O)n1Cc1ccco1)c1ccc(F)cc1	-5.93	-5.93*
Cc1ccc(-c2cc(C(=O)NCCCn3ccnc3)c3ccccc3n2)s1	·	i
COc1ccccc1OCC(=O)N/N=C/c1cccc2cccnc12	0.03	i
C=C(C)Cn1c(SCC#N)nc2ccccc2c1=O	0.48	i
Cc1csc(NC(=O)C(NC(=O)c2ccccc2F)C(C)C)n1 (stereo not given)	·	i
CC12CCC(=O)N1C(C(=O)O)Cc1c2[nH]c2ccccc12 (stereo not given)	·	i
COCc1cc(C)nc(SCC(=O)Nc2cc(C(F)(F)F)ccc2N2CCOCC2)c1C#N	-5.63	-5.63*
Cc1ccc(C)c(OCC(=O)N/N=C/c2c(C)nn(-c3ccccc3)c2Cl)c1	-7.42	-7.42*
O=C1CCCC(O)=C1C(C#Cc1ccccc1)C1=C(O)CCCC1=O	-6.46	-6.46*
CCN(CC(=O)Nc1ccc(NC(C)=O)cc1)C(=O)Cc1ccc(S(=O)(=O)N2CCOCC2)s1	·	i
Cc1ccc(CNC(=O)c2cn(C3CCCC3)c(=O)c3c2c2ccccc2n3C)o1	-7.98	-7.98*
Cc1ccc(-n2cc(C(=O)c3cc(Cl)ccc3O)cc(C#N)c2=O)cc1	·	i
Cc1ccccc1C(=O)N1CCC(C(=O)Nc2cc(C(F)(F)F)ccc2N2CCCC2)CC1	1.12	i
SMILES	KCNQ2 pot	KCNQ2 block
COc1ccc(C2c3ccc(O)cc3Oc3ncn4nc(-c5cccnc5)nc4c32)cc1OC (stereo not given)	0.36	i
O=C(Nc1ccc(Cl)cc1)N(C1=NCCC1)c1ccc(OC(F)F)cc1	-5.69	-5.69*
Cc1ccc(S(=O)(=O)NCc2ccc3[nH]c(C)cc3c2)cc1	·	i
COc1ccc(OC)c(/C=C/c2ccc3cccc(O)c3n2)c1	0.39	i
Cc1cccc(OCC(=O)O/N=C(\N)c2ccc(Br)cc2)c1	·	i
Cc1nc(N2CCN(c3ccccc3)CC2)nc2c1C(=O)CC(c1ccccc1)C2 (stereo not given)	-6.13	-6.13*
CCC(Sc1nc(C)cc(C)n1)C(=O)Nc1cc(C)on1 (stereo not given)	·	i
COC(=O)CSc1nnc(-c2ccc(NS(=O)(=O)c3ccccc3)cc2)o1	-6.18	-6.18*
O=C(/C=C/c1ccc(Cl)cc1)N1CCN(c2ccccn2)CC1	·	i
CCCC/C=C/C(NC(=O)CCc1ccccc1)c1ccccc1 (stereo not given)	·	i
CCOC(=O)c1ccc(NC(=O)COc2ccc(CNCCO)cc2OCC)cc1	0.04	i
c1ccc(CCc2nn3c(C4COc5ccccc5O4)nnc3s2)cc1 (stereo not given)	-6.14	-6.14*
COc1ccc(CCN2CCCC(CN(C)Cc3cc(OC)c(OC)c(OC)c3)C2)cc1 (stereo not given)	0.93	i
O=C(NCCN1CCOCC1)C1(C(F)(F)F)C/C(=C\Cc2ccccc2)CCCO1 (stereo not given)	·	i
COc1ccc2nc(N3C(=O)CNC3=S)sc2c1	0.42	i
COc1ccc(N2CCN(Cc3cc4c(cc3O)CCC4)CC2)cc1	0.46	i
CC(=O)N/C(=C\c1ccc(C)cc1)C(=O)O	0.39	i
O=C(NCC(O)c1ccccc1)c1ccc(Cl)c(S(=O)(=O)N2CCCCC2)c1 (stereo not given)	0.65	i
COc1ccc(CC(=O)Nc2nc(C)cs2)cc1	·	i
Cc1cc(SCC(=O)c2cccs2)n2nc(C)c(-c3ccccc3)c2n1	5.99*	i
CC1CC(NC(=O)Cc2ccc(Br)cc2)CC(C)(C)C1 (stereo not given)	-5.74	-5.74*
Cc1nc(NC(=O)C23CC4CC(CC(C4)C2)C3)sc1Cc1ccc2c(c1)OCO2	20.8*	i
Cc1nn(-c2ccc(F)cc2)c(C)c1/C=C/C(=O)N1CCNC(=O)C1	1.43	i
Cc1ccc2oc(C(=O)N(C)Cc3ccc(C)o3)c(C)c2c1	-7.94	-7.94*
O=C(CCCN1C(=O)c2cccnc2C1=O)Nc1ccc(Br)cc1	·	i
SMILES	KCNQ2 pot	KCNQ2 block
COc1ccccc1CNC(=O)C1CCCN(S(=O)(=O)c2ccc3c(c2)CC(C)N3C(C)=O)C1 (stereo not given)	-6.92	-6.92*
COC(=O)c1ccc(OCCN2CCCCCC2)cc1	·	i
Cc1ccc2[nH]c(C(=O)N3CCN(C(c4ccccc4)c4ccccc4)CC3)cc2c1	-5.8	-5.8*
CCn1nc(C(=O)OC(C(=O)c2c[nH]c3ccccc23)c2ccccc2)c2ccccc2c1=O (stereo not given)	-8.04	-8.04*
CN(Cc1ccccc1)Cc1c(F)cccc1F	6.61*	i
CCc1ccccc1NC(=O)COc1cccc(-n2cnnn2)c1	1	i
O=C(O)C1=C[C@@H](C2CCCCC2)C[C@@H](OCc2ccc(CO)cc2)O1	0.25	i
Cc1nn(-c2ccccc2)c(Cl)c1/C=C1\SC(=S)N(CCCCCC(=O)O)C1=O	1.52	i
CC1CCc2sc(C(=O)NN=C3CCC(c4ccccc4)CC3)cc2C1 (stereo not given)	0.75	i
Cc1ccc(C2=Nc3ccccc3SC(c3cccc([N+](=O)[O-])c3)C2)cc1 (stereo not given)	·	i
COc1ccccc1N1CCN(S(=O)(=O)c2cc(-c3cc(C)no3)ccc2C(C)C)CC1	-6	-6*
COc1cc(C2CC(=O)c3c(O)cc(O)cc3O2)ccc1O (stereo not given)	·	i
CCC[C@@H](CNC)NC[C@H](Cc1ccccc1)NCCCCc1ccccc1	-6	-6*
O=C(O)c1ccccc1NS(=O)(=O)c1cccc(-n2sc3ccccc3c2=O)c1	13.1*	i
COC(=O)c1c(NC(=O)c2ccco2)sc2c1CCC2	·	i
O=C(N[C@@H](Cc1c[nH]c2ccccc12)C(=O)O)c1ccc(Cl)cc1	1	i
OC(COc1ccc(Cl)cc1)CN1CCC(Cc2ccccc2)CC1 (stereo not given)	·	i
Cc1cc(C)c(C)c(S(=O)(=O)N2CCC(C(=O)NCC(c3ccccc3)N(C)C)CC2)c1C (stereo not given)	0.32	i
Cc1ccc(CNC(=O)NC2CCCCC2)cc1	5.14	i
COCCCNCCCOc1ccc(Cl)cc1Br	·	i
Cc1cc2cc(C(c3nnnn3C(C)(C)C)N(Cc3ccco3)CC3CCCO3)c(=O)[nH]c2cc1C (stereo not given)	0.49	i
CCOc1ccccc1NC(=O)c1cc(CC(C)C)oc1C	-6.16	-6.16*

Assay outcomes from PubChem BioAssay.
